Data on 107 compounds can be found in PubChem BioAssay AID435019 (Southern Research Specialized Biocontainment Screening …, 2010).

Among all 2,300 compounds or so, about 1,200 (52%) were called active. No rule for the calls is given here. So high a share suggests a set chosen from earlier hits. The list shows a part of the results. Results with a measured potency or affinity are listed apart.

The test can be described thus: mammalian cell cytotoxicity, dose response, cytotoxicity control for M. tuberculosis inhibitor project (AID 435019).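 Also: lower values mean fewer viable cells so more cytotoxicity.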 The conditions noted are these: cytotoxicity counter-screen; series mostly up to 40 µM. For orientation: The purpose of a counterscreen is to sort out artefacts and off-target activity.
With `COc1ccccc1N1CCN(/N=C/C(Cl)=C/c2ccccc2)CC1`, the outcome was inactive.

For `OCCN(/C=N/c1nc(-c2ccc(Br)cc2)cs1)CCO`, the compound was called inactive.

Take `CCOC(=O)c1cnc(SC2CCc3ccccc3C2=O)nc1N` (configuration not stated): the compound was classed as inactive.

Take `CCOC(=O)c1cc2cc3ccccc3cc2oc1=O`: the compound was classed as inactive.

In the case of `CC(Oc1cc2oc(=O)c3c(c2cc1Cl)CCCC3)C(=O)NCc1ccccn1` (configuration not stated), the outcome was inactive.

Consider `CCOC(=O)C1CCN(c2cc3c(cc2NC(=O)c2ccccc2Cl)n(C)c(=O)n3C)CC1`, for which the compound was called inactive.

As to `CCN(CC(=O)NCc1cccs1)C(=O)c1ccc([N+](=O)[O-])o1`, the call was inactive.

On to `CC1=NN(c2ccc(C)c(C)c2)C(=O)/C1=C\C=C\c1ccc([N+](=O)[O-])o1`, for which the result was inactive.

In the case of `CC(C)=N/N=C1/NC(=O)C(Cc2ccccc2)S1` (configuration not stated), the call was inactive.

As to `Cc1cc(Nc2ccccc2)c2c([N+](=O)[O-])ccc(C)c2n1`, the result was inactive.

As for `Cc1ccc(N/N=C/C=C/c2ccco2)cc1`, the result was inactive.

On to `O=c1c2cc(-c3ccccc3)sc2ncn1/N=C/c1ccco1`, for which the outcome was inactive.

For the compound `CCOC(=O)c1nc2sc3c(c2c(=O)[nH]1)CCC(C)C3` (configuration not stated), the result was inactive.

As for `CCOC(=O)CCCNC(=O)COC(=O)c1cc(Br)c(Br)s1`, the call was inactive.

For the compound `CCOC(=O)CSc1nnc(SCCN2C(=O)c3ccccc3C2=O)s1`, the compound was called inactive.

Turning to `CCOC(=O)CSc1nn(-c2ccccc2)c(=S)s1`, the call was inactive.

Consider `Cc1ccc2c(c1)C1C[N+](C)(CC(=O)c3ccc(Cl)cc3Cl)CCC1N2C(=O)c1ccc(F)cc1` (configuration not stated), for which the compound was called inactive.

As to `COC(=O)COc1ccc(-c2ccccc2)cc1C=O`, the compound was classed as inactive.

For the compound `CCCCCCCCSc1nnc(CSc2nc3nc(C)cc(C)n3n2)o1`, the result was inactive.

Take `Cc1cc(C)c2cc(C(=O)Nc3ccc(C)c(F)c3)[nH]c2c1`: the compound was called inactive.

Take `COC(=O)c1ccc(N/C(C)=C/C(=O)c2ccc(C)o2)cc1`: the result was inactive.

As for `COC(=O)c1cc(/C=C/c2ccccc2)on1`, the call was inactive.

With `Cc1ccccc1NC(=O)Cc1nc(COC(=O)/C=C/c2ccccc2)cs1`, the compound was called inactive.

For `N#Cc1c(SCC(N)=O)nsc1SCc1ccccc1Cl`, the compound was classed as inactive.

Turning to `O=C(CN1CCN(c2nc(-c3ccc(F)cc3)cs2)CC1)NCc1ccc2c(c1)OCO2`, the call was inactive.

As for `CCCCOc1ccc(-c2nnn(C(C)C(=O)OCC)n2)cc1` (configuration not stated), the compound was classed as inactive.

As to `CC1CCc2c(C(=O)Nc3nccs3)csc2C1` (configuration not stated), the call was inactive.

For `Cc1cccc(N2CCN(CC(=O)Nc3nccs3)CC2)c1C`, the call was inactive.

In the case of `Nc1ccc2cc(Br)ccc2c1`, the outcome was inactive.

`COC(=O)c1ccc(N/N=C/c2cc([N+](=O)[O-])cc(OC)c2O)cc1`: the compound was classed as inactive.

`COC(=O)Cc1ccc(NC(=O)c2ccc(Br)o2)cc1`: the result was inactive.

As to `CC1CCN(C(=O)c2ccc(-c3ccccc3Cl)o2)CC1`, the result was inactive.

Consider `CCOC(=O)CSCC(=O)N1CCC(Cc2ccccc2)CC1`, for which the call was inactive.

Consider `COc1ccc(OC(=O)c2cc3cc(Cl)ccc3oc2=O)cc1`, for which the outcome was inactive.

Consider `Cc1cccc(OCC(=O)NNC(=O)c2cc3ccccc3oc2=O)c1`, for which the compound was called inactive.

On to `Cn1c(SCc2ccccc2)nc(N)c(N=O)c1=O`, for which the compound was classed as inactive.

Take `CCOc1ccc(NC(=O)CSc2cn[nH]n2)cc1`: the result was inactive.

For `CCOc1ccc(N=CNc2ccc(OCC)cc2)cc1`, the outcome was inactive.

Consider `Cc1ccc(C(=O)N/N=C/C=C/c2ccccc2)cc1`, for which the result was inactive.

Turning to `COc1ccc(OCCCC(=O)OC(C)C(=O)Nc2ccccc2[N+](=O)[O-])cc1` (configuration not stated), the compound was classed as inactive.

As to `CCOC(=O)COn1c2c(c3c4no[n+]([O-])c4ccc31)CCCC2`, the outcome was inactive.

Consider `Cc1cc(O)c(/C=N/Nc2cccc(Cl)c2)c(=O)o1`, for which the call was inactive.

Turning to `Cc1cc(=O)n2[nH]c(Nc3cccc(Cl)c3)nc2n1`, the compound was classed as inactive.

Take `COc1ccc(N2C(=O)C(Cl)=C(Nc3ccccc3O)C2=O)cc1`: the compound was classed as inactive.

On to `Nc1cnc(-c2ccccc2)nc1Cl`, for which the call was inactive.

For the compound `COc1ccc2[nH]c(=O)c(CNc3cccc(C)c3)cc2c1`, the outcome was inactive.

Regarding `c1nc2n(n1)C1=C(CCCC1)C1(CCCCC1)N2`, the compound was classed as inactive.

Take `O=c1oc(-c2ccccc2[N+](=O)[O-])nc2ccccc12`: the compound was called inactive.

For the compound `CCOC(=O)c1ccc(NC(=S)NCCc2ccc(F)cc2)cc1`, the result was inactive.

On to `O=C(CCSc1ccc(Cl)cc1)NC12CC3CC(CC(C3)C1)C2`, for which the call was inactive.

Turning to `Cc1ccc(CN2C3CCCC2CC(NC(=S)NCc2ccccc2)C3)cc1` (configuration not stated), the call was inactive.

Turning to `O=C(Oc1ccccc1)c1ccccc1OS(=O)(=O)c1ccccc1`, the outcome was inactive.

As for `Cc1cc(N2CCN(C(=O)Nc3ccccc3C#N)CC2)c2ccccc2n1`, the outcome was inactive.

In the case of `COc1cc(/C=C2\C(=O)N(c3ccc(S(N)(=O)=O)cc3)N=C2C)ccc1OC(=O)c1ccco1`, the compound was called inactive.

On to `CSc1nsc(SCC(=O)Nc2ccc(F)cc2F)n1`, for which the result was inactive.

Take `CC(OC(=O)c1cnc2ccccc2n1)c1ccccc1Cl` (configuration not stated): the outcome was inactive.

For the compound `Cc1nc(N2CCN(c3ccccn3)CC2)c2c(C)c(C(=O)N3CCN(c4ccc(F)cc4)CC3)sc2n1`, the compound was called inactive.

`CCOc1ccc(NC(C)c2cc(Cl)ccc2O)cc1` (configuration not stated): the compound was classed as inactive.

On to `CCOc1ccc(-n2c(O)c(/C=N/Nc3nnc(C)c(=O)[nH]3)c3ccccc3c2=O)cc1`, for which the compound was classed as inactive.

Regarding `CCc1ccc(Nc2n[n+](C)c(-c3ccncc3)s2)cc1`, the compound was classed as inactive.

As to `Cc1ccc(C(=O)Nc2ccc3c4c(cccc24)CC3)cc1[N+](=O)[O-]`, the compound was classed as inactive.

Turning to `Cc1nc2ccc(NC(=O)c3ccc([N+](=O)[O-])cc3[N+](=O)[O-])cc2s1`, the outcome was inactive.

With `O=C1c2ccccc2CC1Sc1nnc(-c2ccncc2)o1` (configuration not stated), the result was inactive.

Regarding `CC(C)NCC(O)c1ccc(O)c(O)c1` (configuration not stated), the compound was classed as inactive.

Regarding `CSc1ccccc1C(=O)NC1CCSc2ccccc21` (configuration not stated), the call was inactive.

For `Cc1ccc(C)c(N/C(N)=N/c2nc(C)cc(C)n2)c1`, the call was inactive.

Turning to `CON(C)c1nc(C2CCCCC2)c2cc(C)ccc2n1`, the compound was classed as inactive.

Regarding `C/C=C(\C)C(=O)Nc1cccc(C2=NOC3(C2)C[C@H](C(N)=O)N(C(=O)c2cc([N+](=O)[O-])cc([N+](=O)[O-])c2)C3)c1` (some centres not stated), the result was inactive.

For `CC(C)CCNC(=O)C(c1ccc(O)cc1)N(C(=O)C1COc2ccccc2O1)c1cccc(O)c1` (configuration not stated), the result was inactive.

On to `CCOC(=O)COc1ccc(/C=C2\NC(=S)N(CC)C2=O)cc1`, for which the call was inactive.

For `Cc1cc2c(ccc3c2no[n+]3[O-])nn1`, the compound was called inactive.

As to `O=C(c1ccc(-c2cccc(C(F)(F)F)c2)o1)N1CCN(c2ccccc2O)CC1`, the compound was called inactive.

`COC(=O)C(C)Oc1ccc2c(c1)O/C(=C\c1ccco1)C2=O` (configuration not stated): the call was inactive.

On to `CCOC(=O)C(C)Oc1ccc(OCc2ccccc2)cc1` (configuration not stated), for which the outcome was inactive.

As for `Cn1ccnc1-c1nnn(-c2ccc(Cl)c(Cl)c2)n1`, the call was inactive.

For `CC12CCC(=O)N1C(C(=O)Nc1ccc(SC(F)F)cc1)CS2` (configuration not stated), the compound was classed as inactive.

Consider `CCn1cnc2sc(C(=O)Oc3ccc(Br)cc3)c(C)c2c1=O`, for which the compound was classed as inactive.

As for `COc1ccc(NC(=O)CN(C)C(=O)c2n[nH]c3ccccc23)cc1`, the compound was called inactive.

Regarding `COc1ccccc1C1CC(c2ccc(Cl)cc2)Nc2ncnn21` (configuration not stated), the compound was called inactive.

Consider `CCN(CC)S(=O)(=O)c1cc(C(=O)Oc2cccc(-c3cnc4ccccc4n3)c2)ccc1Br`, for which the call was inactive.

Take `Cc1ccc(-c2ccc(C3C(C#N)=C(N)Oc4n[nH]c(C)c43)o2)cc1` (configuration not stated): the call was inactive.

As for `CCc1nnc(N/N=C/c2cc(C)c(C)cc2C)n1N`, the outcome was inactive.

`COc1ccc(-c2nnn(CC(=O)OC3CCCCC3)n2)cc1OC`: the outcome was inactive.

For `CO[C@@H]1[C@@H](OC(N)=O)[C@@H](O)C(Oc2ccc3c(O)c(NC(=O)c4ccc(O)c(CC=C(C)C)c4)c(=O)oc3c2C)OC1(C)C` (some centres not stated), the result was inactive.

Regarding `O=Cc1ccc2noc(-c3ccc(Cl)cc3)c2c1`, the compound was classed as inactive.

For the compound `O=C(COC(=O)C1=COCCO1)NCc1ccc(Cl)cc1`, the outcome was inactive.

As for `O=S1(=O)CCC(N=Cc2ccc(-c3ccc(Cl)cc3)o2)C1` (configuration not stated), the outcome was inactive.

For `Cc1cc(C)c2c(CN3CCN(Cc4ccccc4)CC3)cc(=O)oc2c1C`, the compound was classed as inactive.

As to `Cc1ccc2cc(C)c(N3CCN(c4ccccn4)CC3)nc2c1`, the compound was classed as inactive.

For `Cc1ccc2[nH]c3c(c2c1)CN(C(=O)CN1CCN(c2ccccn2)CC1)CC3`, the result was inactive.

Consider `C#CCOCCOCCOCCNc1nc(N2CCN(C(=O)C(Cc3ccc(O)cc3)n3cc(C(N)CC(C)C)nn3)CC2)nc(N2CCN(C(=O)C(Cc3cc4ccccc4[nH]3)n3cc(C(N)Cc4ccc(O)cc4)nn3)CC2)n1` (configuration not stated), for which the compound was called inactive.

Take `CC1(C)CN(c2ccccc2)N(C(=O)c2ccc(C#N)cc2)C1=O`: the result was inactive.

Turning to `CCOc1ccc(N2CC(=O)Nc3ccccc3NCC2=O)cc1`, the call was inactive.

For `CCOc1ccc(-n2cc(-c3ccccc3)c3c(=O)[nH]cnc32)cc1`, the compound was classed as inactive.

Take `Cc1ccccc1-c1nc2cc(N)ccc2o1`: the compound was called inactive.

`O=C([O-])c1ccccc1-[n+]1c(-c2ccccc2)cc(-c2ccccc2)cc1-c1ccccc1`: the outcome was inactive.

For the compound `Cc1nc(-c2ccc(Cl)cc2)sc1C1(C)CC(c2ccc(C#N)cc2)=NO1` (configuration not stated), the outcome was inactive.

For the compound `CCOc1cc(C(=O)OCc2ccc(C(=O)OC)o2)cc(Br)c1OC`, the result was inactive.

For the compound `Cc1ccc(-c2ccnc(=S)[nH]2)cc1`, the result was inactive.

For the compound `CC12CN3CCN(CC(C3)/C1=N\NC(=O)Nc1cccc(Cl)c1)C2`, the compound was classed as inactive.

Consider `CNC(CC(C)C)C(=O)NC1C(=O)NC(CC(N)=O)C(=O)NC2C(=O)NC3C(=O)NC(C(=O)NC(C(=O)O)c4cc(O)cc(O)c4-c4cc3ccc4O)C(O)c3ccc(c(Cl)c3)Oc3cc2cc(c3OC2OC(CO)C(O)C(O)C2OC2C[C@](C)(N)C(O)C(C)O2)Oc2ccc(cc2Cl)C1O` (some centres not stated), for which the result was inactive.

Turning to `COc1cc(C)ccc1S(=O)(=O)N1CCN(C23CC4CC(CC(C4)C2)C3)CC1`, the result was inactive.

Take `Brc1ccc(-c2nc3ncccn3c2Nc2ccc3c(c2)OCCO3)o1`: the compound was classed as inactive.

As to `COC(=O)[C@@H](NC(=O)O[C@@H]1C(=O)c2ccc(OC)cc2O[C@H]1c1cccc(C(F)(F)F)c1)C(C)C`, the result was inactive.

For the compound `Cc1ccn2nc(S(=O)(=O)Nc3c(F)cccc3F)nc2n1`, the result was inactive.

With `Cc1ccc(OC(=O)CCN2C(=O)c3ccccc3C2=O)cc1C`, the result was inactive.

Consider `O=[N+]([O-])c1ccc(N2CCCCC2)s1`, for which the call was inactive.
